Measurements reported in the antibiotic and cytotoxicity screens of Wong et al. (2023).
In all, about 39,000 compounds went through this assay and about 1,500 (3.8%) were called active. The list comes from a sample in which actives are over-represented; it also holds similar structures and randomly drawn compounds.

Each compound was assayed on HSkMC (human skeletal muscle cells) (assay: cytotoxicity call (relative viability < 0.9)). Conditions: 10 µM.
`O=C(O)[C@H]1C[C@@H](CP(=O)(O)O)CCN1` was tested, and the cytotoxicity call was “inactive”. In the case of `C[C@H](CO)N1C[C@H](C)[C@@H](CN(C)C(=O)Nc2cccc3ccccc23)Oc2ccc(NC(=O)Nc3ccccc3)cc2C1=O`, the cytotoxicity call is reported as “inactive”. For `CC(C)CCCC(C)C1CCC2C3CCC4CC(O)CCC4(C)C3CCC12C` (stereo not drawn) [5alpha-CHOLESTANOL ], the cytotoxicity call was “inactive”. With `COC1C(O)CC(=O)OC(C)CC=CC=CC(O)C(C)CC(CC=O)C1OC1OC(C)C(OC2CC(C)(O)C(OC(=O)CC(C)C)C(C)O2)C(N(C)C)C1O` (stereo not drawn) [KITASAMYCINS [A1 shown] ] the cytotoxicity call was “inactive”. For `COc1ccc(S(=O)(=O)N(C)C[C@H]2Oc3ccc(NC(=O)Cn4cnnn4)cc3CC(=O)N([C@@H](C)CO)C[C@@H]2C)cc1`, the cytotoxicity call was “inactive”. With `COc1ccc(CN(C)C[C@@H]2OCCCC[C@@H](C)Oc3ccc(NS(=O)(=O)c4ccc(OC)cc4)cc3C(=O)N([C@@H](C)CO)C[C@H]2C)cc1` the cytotoxicity call was “inactive”. With `C[C@@H]1CN([C@H](C)CO)C(=O)c2cc(NC(=O)Nc3ccccc3)ccc2O[C@@H]1CN(C)Cc1ccc(C(F)(F)F)cc1` the cytotoxicity call was “active”. With `Nc1nonc1/C(=N/O)N1CCCCC1` the cytotoxicity call was “inactive”. `CCN1C(C)(C)CC(Oc2ccc(C(=O)Nc3ccc(NC(=O)Nc4cc(C(C)(C)C)on4)cc3)nc2)CC1(C)C` was tested, and the cytotoxicity call was “active”. With `CC(C)CCC[C@@H](C)[C@H]1CC[C@H]2[C@@H]3C[C@@H](O)[C@@]4(O)C[C@@H](O)CC[C@]4(C)[C@H]3CC[C@]12C` [CHOLESTAN-3beta,5alpha,6beta-TRIOL ] the cytotoxicity call was “active”. For `C[C@@H]1CN([C@H](C)CO)C(=O)Cc2cc(NC(=O)Nc3ccc(C(F)(F)F)cc3)ccc2O[C@H]1CN(C)Cc1ccc(-c2ccccc2)cc1`, the cytotoxicity call was “active”. With `C=CCNC(=O)[C@H]1[C@@H]2C(=O)O[C@@H](c3ccccc3)[C@@H](c3ccccc3)N2[C@@H](c2ccccc2OCCO)[C@]12C(=O)Nc1ccc(C#CC3(O)CCCCCC3)cc12` the cytotoxicity call was “inactive”. With `Cc1ccc(S(=O)(=O)N(C)C[C@H]2OCCCC[C@@H](C)Oc3ccc(NS(C)(=O)=O)cc3C(=O)N([C@H](C)CO)C[C@@H]2C)cc1` the cytotoxicity call was “inactive”. For `O=C1CN(S(=O)(=O)Cc2ccccc2)C[C@H]2[C@H](c3ccc(C#Cc4ccc(F)cc4)cc3)[C@@H](CO)N12`, the cytotoxicity call was “active”. With `C[C@H]1CN([C@@H](C)CO)C(=O)Cc2cc(NC(=O)Nc3ccc4c(c3)OCO4)ccc2O[C@H]1CN(C)Cc1ccc(-c2ccccc2)cc1` the cytotoxicity call was “inactive”. `C[C@@H]1CN([C@H](C)CO)C(=O)Cc2cc(NC(=O)CCCCCC(=O)Nc3ccccc3N)ccc2O[C@H]1CN(C)CC1CCCCC1` was tested, and the cytotoxicity call was “inactive”. In the case of `COc1ccc([C@H]([C@H](Cc2ccccc2)OC(C)=O)N(CC#C[C@@H](O)c2ccccc2)[C@@H](Cc2ccccc2)C(OC)OC)cc1`, the cytotoxicity call is reported as “inactive”. With `Cc1ccc(S(=O)(=O)Nc2ccc3c(c2)CC(=O)N([C@@H](C)CO)C[C@H](C)[C@@H](CN(C)Cc2ccc(Cl)c(Cl)c2)O3)cc1` the cytotoxicity call was “active”. With `COc1ccc(S(=O)(=O)Nc2cccc3c2O[C@H](CN(C)S(C)(=O)=O)[C@H](C)CN([C@@H](C)CO)C3=O)cc1` the cytotoxicity call was “inactive”. With `Cn1cc(N2C[C@]3(CNCCOC3)OCC2=O)cn1` the cytotoxicity call was “inactive”. For `C[C@@H]1CCCCO[C@@H](CN(C)Cc2ccc(C(F)(F)F)cc2)[C@H](C)CN([C@H](C)CO)C(=O)c2cc(NS(=O)(=O)c3ccc(F)cc3)ccc2O1`, the cytotoxicity call was “inactive”. `C[C@@H]1CN([C@@H](C)CO)C(=O)c2cc(C#CCN(C)C)cnc2O[C@H]1CN(C)S(C)(=O)=O` was tested, and the cytotoxicity call was “inactive”. `C[C@@H]1CCCCO[C@@H](CN(C)C(=O)Nc2ccc3c(c2)OCO3)[C@@H](C)CN([C@H](C)CO)C(=O)c2cc(NC(=O)NC3CCCCC3)ccc2O1` was tested, and the cytotoxicity call was “inactive”. In the case of `C[N+](C)(C)CCCC[C@@H]1NC(=O)[C@@H]2C[C@H](C(=O)NCc3ccc(F)cc3)[C@H](c3cccc(OCCO)c3)N2C1=O`, the cytotoxicity call is reported as “inactive”. In the case of `C[C@H](CO)N1C[C@H](C)[C@@H](CN(C)S(=O)(=O)c2cn(C)cn2)Oc2c(NC(=O)c3ccc(-c4nccs4)cc3)cccc2C1=O`, the cytotoxicity call is reported as “inactive”. `C=CCNC(=O)[C@H]1[C@@H]2C(=O)O[C@@H](c3ccccc3)[C@@H](c3ccccc3)N2[C@@H](c2ccc(O)cc2)[C@]12C(=O)Nc1ccc(C#CC3=CCCCC3)cc12` was tested, and the cytotoxicity call was “inactive”. `C[C@@H]1CN([C@@H](C)CO)C(=O)Cc2cc(NC(=O)Nc3ccc(C(F)(F)F)cc3)ccc2O[C@@H]1CN(C)Cc1ccc(C(=O)O)cc1` was tested, and the cytotoxicity call was “inactive”. With `COc1ccc(S(=O)(=O)N(C)C[C@H]2OCc3cnnn3CCCC(=O)N([C@H](C)CO)C[C@@H]2C)cc1` the cytotoxicity call was “inactive”. For `C[C@@H]1CN([C@H](C)CO)C(=O)c2cccc(NC(=O)Nc3ccc(C(F)(F)F)cc3)c2O[C@H]1CN(C)Cc1ccc(Oc2ccccc2)cc1`, the cytotoxicity call was “active”. In the case of `C[C@H]1CN([C@@H](C)CO)C(=O)c2cccc(NC(=O)Nc3ccccc3)c2O[C@@H]1CN(C)Cc1ccc(Oc2ccccc2)cc1`, the cytotoxicity call is reported as “active”. `CO[C@H](CN(C)C(=O)C1CCOCC1)[C@H](C)CN(C(=O)Nc1ccc(C(F)(F)F)cc1)[C@@H](C)CO` was tested, and the cytotoxicity call was “inactive”. For `O=C(N[C@@H]1CC=CC[C@H](CC(=O)N(CCO)Cc2ccccc2)C(=O)N[C@@H](Cc2ccccc2)COC1=O)OCC1c2ccccc2-c2ccccc21`, the cytotoxicity call was “inactive”. For `COC(=O)C1=C(C)NC(C)=C(C(=O)OC(C)(C)CN(C)CCC(c2ccccc2)c2ccccc2)[C@@H]1c1cccc([N+](=O)[O-])c1`, the cytotoxicity call was “active”. With `C[C@H](CO)N1C[C@H](C)[C@@H](CN(C)Cc2ccc(-c3ccccc3)cc2)Oc2ccc(NC(=O)Nc3ccc(F)cc3)cc2CC1=O` the cytotoxicity call was “inactive”. With `C[C@@H]1CCCCO[C@@H](CN(C)C(=O)Nc2ccc(C(F)(F)F)cc2)[C@H](C)CN([C@@H](C)CO)C(=O)c2cc(NS(=O)(=O)c3ccc(F)cc3)ccc2O1` the cytotoxicity call was “inactive”. `C[C@@H]1CCCCO[C@H](CN(C)Cc2ccc(C(=O)O)cc2)[C@H](C)CN([C@H](C)CO)C(=O)c2cc(NC(=O)Nc3ccc(C(F)(F)F)cc3)ccc2O1` was tested, and the cytotoxicity call was “inactive”. For `C[C@H](CO)N1C[C@H](C)[C@@H](CN(C)C(=O)Cc2ccncc2)Oc2cc(C#CC3CCCCC3)ccc2S1(=O)=O`, the cytotoxicity call was “inactive”. In the case of `COc1ccc(CN(C)C[C@@H]2OCCCC[C@@H](C)Oc3ccc(NC(=O)Nc4cccc5ccccc45)cc3C(=O)N([C@H](C)CO)C[C@@H]2C)cc1`, the cytotoxicity call is reported as “inactive”. For `C[C@@H]1CN([C@@H](C)CO)C(=O)Cc2cc(NC(=O)Cc3ccccc3)ccc2O[C@H]1CN(C)Cc1ccc(C(F)(F)F)cc1`, the cytotoxicity call was “inactive”. With `COc1ccc(CN(C)C[C@H]2Oc3ccc(NC(=O)Nc4ccc(C(F)(F)F)cc4)cc3C(=O)N([C@H](C)CO)C[C@@H]2C)cc1` the cytotoxicity call was “inactive”. For `C[C@H]1CN([C@@H](C)CO)C(=O)c2cccc(NC(=O)Nc3ccc4c(c3)OCO4)c2O[C@@H]1CN(C)Cc1ccc(-c2ccccc2)cc1`, the cytotoxicity call was “inactive”. In the case of `CS(=O)(=O)Cc1nc2ccccc2oc1=O`, the cytotoxicity call is reported as “inactive”. `Cc1ccc(S(=O)(=O)N(C)C[C@H]2Oc3ccc(NC(=O)Nc4ccc(C(F)(F)F)cc4)cc3C(=O)N([C@@H](C)CO)C[C@@H]2C)cc1` was tested, and the cytotoxicity call was “inactive”. In the case of `COc1ccc(C#Cc2ccc3c(c2)[C@]2(C(=O)N3)[C@H](C(=O)N3CCCCCCC3)[C@H]3C(=O)O[C@H](c4ccccc4)[C@H](c4ccccc4)N3[C@@H]2c2ccc(O)cc2)cc1`, the cytotoxicity call is reported as “inactive”. In the case of `COC1=C(OC)C(=O)C(CCCCCCCCCCO)=C(C)C1=O`, the cytotoxicity call is reported as “active”. `COc1cc(C(=O)NCc2ccc(OCCN(C)C)cc2)cc(OC)c1OC.Cl` was tested, and the cytotoxicity call was “inactive”. With `C[C@@H]1CCCCO[C@@H](CN(C)Cc2ccc(Cl)c(Cl)c2)[C@H](C)CN([C@@H](C)CO)C(=O)c2cc(NS(=O)(=O)c3ccc(Cl)cc3)ccc2O1` the cytotoxicity call was “active”. With `C[C@H]1CN([C@@H](C)CO)C(=O)Cc2cc(NC(=O)Nc3ccc(Cl)c(Cl)c3)ccc2O[C@H]1CN(C)S(=O)(=O)c1ccc(Cl)cc1` the cytotoxicity call was “active”. For `CC(C)(C)NCC(O)COc1ccccc1C1CCCC1.O=S(=O)(O)O` (stereo not drawn), the cytotoxicity call was “inactive”. In the case of `COc1ccc(NC(=O)N(C)C[C@@H]2OCCCC[C@H](C)Oc3ccc(NC(=O)Nc4cccc5ccccc45)cc3C(=O)N([C@H](C)CO)C[C@@H]2C)cc1`, the cytotoxicity call is reported as “inactive”. With `O=C(Nc1cccc2cccnc12)[C@@H]1[C@H](c2ccc(I)cc2)CC(=O)N1C(=O)OCc1ccccc1` the cytotoxicity call was “inactive”. `C[C@@H]1CN([C@H](C)CO)C(=O)c2cc(NS(=O)(=O)c3ccccc3)ccc2O[C@@H](C)CCCCO[C@H]1CN(C)S(=O)(=O)c1ccc(Cl)cc1` was tested, and the cytotoxicity call was “active”. In the case of `COc1cc2nc(N3CCCN(Cc4ccccc4)CC3)nc(NC3CCN(Cc4ccccc4)CC3)c2cc1OC`, the cytotoxicity call is reported as “inactive”. `CC(C)NC(=O)N(C)C[C@H]1Oc2c(NC(=O)Nc3ccc4c(c3)OCO4)cccc2C(=O)N([C@H](C)CO)C[C@@H]1C` was tested, and the cytotoxicity call was “inactive”. `COc1cccc(S(=O)(=O)Nc2ccc3c(c2)[C@@H]2C[C@H](CC(=O)NCc4ccccc4F)O[C@H](CO)[C@@H]2O3)c1` was tested, and the cytotoxicity call was “inactive”. With `C[C@H]1CN([C@@H](C)CO)C(=O)Cc2cc(NC(=O)Cc3cn(C)c4ccccc34)ccc2O[C@H]1CN(C)Cc1ccc(C(F)(F)F)cc1` the cytotoxicity call was “inactive”. With `Cc1noc(C)c1S(=O)(=O)Nc1ccc2c(c1)C(=O)N([C@H](C)CO)C[C@@H](C)[C@@H](CN(C)Cc1ccc(Oc3ccccc3)cc1)O2` the cytotoxicity call was “inactive”. With `C[C@@H]1CN([C@@H](C)CO)C(=O)c2cc(NC(=O)Cc3ccccc3)ccc2O[C@@H]1CN(C)C(=O)Nc1ccc(C(F)(F)F)cc1` the cytotoxicity call was “inactive”. `C[C@H](CO)N1C[C@H](C)[C@H](CN(C)Cc2ccc(-c3ccccc3)cc2)Oc2ccc(NC(=O)Nc3ccccc3)cc2CC1=O` was tested, and the cytotoxicity call was “inactive”. With `COc1ccc(NC(=O)Nc2ccc3c(c2)CC(=O)N([C@@H](C)CO)C[C@H](C)[C@@H](CN(C)Cc2ccc(Cl)c(Cl)c2)O3)cc1` the cytotoxicity call was “inactive”. `COc1ccccc1S(=O)(=O)N[C@H]1CC[C@@H](CCNC(=O)C2CC2)O[C@@H]1CO` was tested, and the cytotoxicity call was “inactive”. In the case of `Cc1cc(Oc2ccnc3cc(Cl)ccc23)ccc1Cl`, the cytotoxicity call is reported as “inactive”. In the case of `COc1ccccc1S(=O)(=O)N(C)C[C@@H]1OCc2cn(nn2)CCCC(=O)N([C@@H](C)CO)C[C@@H]1C`, the cytotoxicity call is reported as “inactive”. In the case of `CC(/C=C/C(=O)NO)=C\c1ccccc1OCc1cn(-c2cccc(N(S(=O)(=O)c3ccc(C)cc3)S(=O)(=O)c3ccc(C)cc3)c2)nn1`, the cytotoxicity call is reported as “active”.
